Screening results from PubChem BioAssay.
PKM2 inhibitor – blocks activity of human pyruvate kinase M2. purified PKM2, ATP generation, Kinase-Glo luminescence. Potency, µM (top dose mostly 57.5 µM), without a hit: at the highest dose activity change, negative = inhibition, hits mostly inhibitors. actives 0.058% (n = 260,000). AID 1634; active = well fitted inhibition curve with a large enough effect; also: nearly all actives have a fitted effect of over 60% in size
Target sequence (P14618 whole entry, looked up): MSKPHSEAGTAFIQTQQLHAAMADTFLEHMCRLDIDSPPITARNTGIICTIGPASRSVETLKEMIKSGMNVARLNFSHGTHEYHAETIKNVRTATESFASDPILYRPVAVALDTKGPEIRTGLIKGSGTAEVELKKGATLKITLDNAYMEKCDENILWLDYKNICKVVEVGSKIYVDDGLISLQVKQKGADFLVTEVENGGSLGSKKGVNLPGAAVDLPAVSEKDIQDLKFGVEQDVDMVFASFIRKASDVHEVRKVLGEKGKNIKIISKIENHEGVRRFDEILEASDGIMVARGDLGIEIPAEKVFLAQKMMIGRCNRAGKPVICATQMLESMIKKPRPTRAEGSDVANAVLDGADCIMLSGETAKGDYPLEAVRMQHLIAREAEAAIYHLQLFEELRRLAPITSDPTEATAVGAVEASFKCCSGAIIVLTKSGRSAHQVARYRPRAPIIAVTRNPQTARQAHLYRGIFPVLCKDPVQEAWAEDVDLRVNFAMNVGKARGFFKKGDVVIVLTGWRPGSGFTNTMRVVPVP
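Enzyme run at intermediate activity with final 0.1 mM ADP, 0.5 mM PEP (50 mM imidazole pH7.2, 50 mM KCl, 7 mM MgCl2), incubated 1 h at r.t. ATP formed read by Kinase-Glo luminescence, normalized to no-enzyme (full inhibition) and uninhibited wells.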
* marks the source's active call; other numbers are inactive results; [ ] = dose if it differs, or a comment. The full list was thinned out, with hits kept by preference. Potency is read from the fitted curve at half-maximal effect.

SMILES	PKM2 inhibitor
Cc1nc2ccc(C(=O)NCc3ccc4c(c3)OCO4)cc2s1	36%
O=C(c1ccc2c3n(nc2c1)-c1ccccc1CO3)N1CCOCC1	14µM*
C/C(=N/NC(=O)CNC(=O)/C=C/c1ccco1)c1ccc(Cl)cc1	70%
CCNc1sc(C(=O)c2cccs2)c(N)c1-c1nc2ccccc2s1	44%
Cc1ccc(CNC(=O)[C@@H]2C[C@H]2[C@@H](NP(=O)(c2ccccc2)c2ccccc2)c2ccccc2)o1	41%
c1ccc(-c2noc(-c3ccncc3)n2)nc1	14µM*
Cc1ccc2c(c1)C(N1CCCC1=O)CC(c1ccco1)N2 (stereo not drawn)	14µM*
CC1(C)CC(Nc2ccc(Nc3ccccc3)cc2)CC(C)(C)N1	52%
CCOc1ccc(NC(c2ccccn2)c2oc(CO)cc(=O)c2O)cc1 (stereo not drawn)	41%
CC1(C)SC(=S)N(c2ccccc2)C1/[N+]([O-])=C/c1cccc([N+](=O)[O-])c1 (stereo not drawn)	33%
Oc1ccc(/C=N/N2CCN(C3c4ccccc4-c4ccccc43)CC2)cc1O	79%
COc1ccc(Nc2nc(C)cc(C)c2C(N)=O)c(OC)c1	41%
CCC12CC3CC(C1)CC(C(=O)NNC(N)=O)(C3)C2	-2%
NC(=O)c1ccccc1N/C=C/C(=O)c1ccccc1	11µM*
O=C(Nc1nc2c(F)cc(F)cc2s1)C1CC(=O)N(Cc2ccco2)C1 (stereo not drawn)	35%
O=C(C1CC1)N1CCN(S(=O)(=O)c2ccc3c(c2)OCCO3)CC1	33%
COCCCNC(=S)N/N=C/c1ccc(O)cc1	32%
O=C(/C=C\c1ccc(-c2ccccc2)o1)c1ccccc1	35%
CCCCNS(=O)(=O)c1ccc2nc(SCC(=O)c3ccccc3OC)[nH]c2c1	32%
Cn1c(/C=C/c2ccccc2)nc2ccccc21	13µM*
O=C(c1ccc(Cl)c(S(=O)(=O)N2CCCCCC2)c1)N1CCOCC1	39%
Cc1ccc(NS(=O)(=O)c2c(C)nc3sccn3c2=O)c(C)c1	55%
CC(=O)c1ccccc1OC(=O)CCN1C(=O)c2ccccc2C1=O	47%
CCCCc1n(CC(=O)c2ccc(Cl)cc2)c2ccccc2[n+]1C	-7%
CCN(CC)CCn1c(C)nc2ccccc21	0%
SMILES	PKM2 inhibitor
Cc1ccccc1NS(=O)(=O)c1ccc2oc(=O)ccc2c1	56%
Cc1cc2cc(CNC(=O)c3ccc(C)c([N+](=O)[O-])c3)ccc2[nH]1	32%
COc1ccc(C2c3c(ncn(CCN4CCOCC4)c3=N)Oc3ccc4ccccc4c32)cc1OC (stereo not drawn)	61%
Cn1c(Cc2cccc3ccccc23)nnc1SCC(=O)N1CCN(c2ccccc2)CC1	47%
CC1CCCC(C)N1C(=O)Cn1cc(C#N)c2ccccc21 (stereo not drawn)	38%
Cc1ccc(CC2CC(=O)N(Cc3ccco3)C2=O)cc1 (stereo not drawn)	30%
COc1ccccc1C(=O)Nc1ncc2c(n1)CC(c1ccco1)CC2=O (stereo not drawn)	46%
CCc1ccc(OCCCC(=O)Nc2ccc(S(N)(=O)=O)cc2)cc1	94%
COc1ccc(-n2c(SCC(=O)O)nnc2-c2ccc(NC(=O)c3ccccc3)cc2)cc1	40%
N#Cc1ccc(NC(=S)NCCN2CCOCC2)cc1	129%
Cc1cc(C)c2c(N)c(-c3nc4ccccc4[nH]3)sc2n1	55%
Cc1nc(COC(=O)c2ccc(S(=O)(=O)N3CCCC3)cc2)cs1	117%
Cc1ccc(-c2nc3c(c(=O)[nH]c(=O)n3Cc3ccccc3)n2C)o1	48%
CCOC(=O)C1=C(Cc2ccc(C)cc2)C(=O)c2ccccc2C1=O	40%
CCCCNC(=O)Nc1ccnn1C1CCCCC1	16%
O=S(=O)(NNc1ccc(F)cc1F)c1cccc(Cl)c1	50%
CCOC(=O)N1CCN(Cc2nc(-c3cccs3)no2)CC1	124%
C#CCOC(=O)Nc1ccc(=O)n(Cc2c(Cl)cccc2Cl)c1	57%
COc1ccc(C2CC(c3ccc4ccccc4c3OC(C)=O)=NN2C(C)=O)cc1 (stereo not drawn)	57%
Cc1ccc2nc(-c3ccccc3)cn2c1	14µM*
COC(=O)[C@@]1(Cc2ccc(OC)cc2)[C@H]2c3cc(C(=O)N4CCCC4)n(CCc4ccc(O)c(O)c4)c3C[C@H]2CN1C(=O)c1ccccc1	54%
COc1ccc(/C=C/C(=O)c2ccccn2)cc1	16µM*
Cc1ccc(-n2nnc(-c3nccn3C)n2)cc1	16µM*
COc1ccc(C(=O)NNC(=O)c2ccccn2)cc1	3.5µM*
CCOC(=O)c1c(N2C(=O)C=CC2=O)sc(C)c1C	32%
SMILES	PKM2 inhibitor
Cc1cc(C)nc(SCc2cc(=O)c(OC(=O)c3ccc(S(=O)(=O)N4CCCC4)cc3)co2)n1	47%
Cc1cccc(NC(=O)c2onc3c2CCCC3)n1	13µM*
COC(=O)c1sc(C(C)(C)C)cc1CS(=O)(=O)c1ccc(Cl)cc1	0%
CCN1/C(=C/c2ccc3cc(C)ccc3[n+]2CC)Sc2ccccc21	4.5µM*
C=C(C)COc1ccc2c(CC)cc(=O)oc2c1	58%
Cc1ccc(N2C(=O)C3C4C=CC(CNC(=S)Nc5cccc(Cl)c5)(O4)C3C2=O)cc1 (stereo not drawn)	38%
O=C(CN1CCN(C(c2ccccc2)c2ccccc2)CC1)N1CCN(c2ccccc2)CC1	-3%
c1ccc(-c2noc(-c3ccc4c(c3)OCO4)n2)nc1	8.9µM*
COc1cccc(NC(=O)CSc2ccccn2)c1	49%
CN(C)CCNC(=O)c1c(CSc2ccccc2)noc1C(=O)NCc1ccccc1	2%
O=C(NCc1ccco1)/C(=C\c1cccs1)NC(=O)c1ccco1	120%
COc1cc(/C=C/C(=O)CC(=O)/C=C/c2ccc(O)c(OC)c2)ccc1O	30%
Cc1ccc(C(=O)N2CC(=O)NC(=O)C2)cc1	-3%
Cc1ccc(C=C2C(=O)c3ccccc3C2=O)o1	14µM*
CCOc1ccc(C(=O)Nc2cc(C)ccn2)cc1	14µM*
c1ccc(C2=NNC(=NC3CC3)SC2)cc1	14µM*
N#C/C(=C/Nc1ccccc1C(=O)O)C(N)=O	-8%
CC1CCN(C(=O)c2ccc(NS(=O)(=O)c3cccc4cccnc34)cc2)CC1	103%
O=C(Nc1ccccn1)c1cc2ccccc2o1	13µM*
COc1ccc(-n2nnnc2-c2cnc3cc4c(cc3c2C)OCO4)cc1	35%
COc1ccc(CN=C2NN=C(c3ccccc3)CS2)cc1	46%
Cc1ccc(S(=O)(=O)/N=c2\ccc(Cl)cn2C(F)F)cc1	66%
Cc1ccc(NC(=O)CSc2nc3ccccc3nc2N2CCCC2)cc1	61%
CCCCN(CC)CCCNC(=O)CN1C(=O)CSc2ccc(S(=O)(=O)N3CCOCC3)cc21	38%
CCCCN=C1NN=C(c2ccc(C)c(C)c2)CS1	72%
SMILES	PKM2 inhibitor
O=C(O)c1ccccc1NS(=O)(=O)c1cccc(-n2sc3ccccc3c2=O)c1	-51%
COc1cccc(-c2nc(-c3ccccn3)no2)c1	14µM*
Cc1[nH]c(=S)sc1Cc1ccc(F)cc1	38%
Cc1ccc(-c2cc3c(nn2)-c2ccccc2C3=O)cc1	13µM*
O=C1CCC(=O)N1c1cccc(-c2nc3ccccc3o2)c1	27%
CN(C(=O)CSc1nc2ccccc2s1)c1c(N)n(Cc2ccccc2)c(=O)[nH]c1=O	33%
O=C(O)c1cc(N2CCOCC2)nc2ccccc12	31%
O=C(O)COc1ccccc1/C=N/NC(=O)CN1CCN(S(=O)(=O)c2ccc(Br)cc2)CC1	-11%
COc1ccc2c(c1OC)C(=O)OC2N1C(=O)CC[C@H]1C(=O)Nc1ccc(F)cc1F (stereo partly drawn)	-5%
Cc1noc(C)c1COc1cccc(C(=O)Oc2ccc3c(c2)OCO3)c1	1%
